Assay outcomes (PubChem)
Sa ugtP lethal: growth inhibition of S. aureus ugtP deletion strain. S. aureus RN4220 ugtP deletion, OD600 growth, 16 h. growth inhibition, % (no concentration beside the values). 330,000 tested, 0.54% active; in the data active = growth inhibition above about 68%;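 also: plate controls were untreated wells for no effect and antibiotic for full effect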
BJeLR viability: kills HRASV12-expressing BJeLR cells; BJeLR (HRASV12) viability, CellTiter-Glo ATP luminescence, 48 h; inhibition, % (test concentration not listed); 300,000 tested, 0.17% active; AID 1554; in the data active = inhibition above about 50%
PfHsp40 rescue: restores yeast growth despite PfHsp40 toxicity; AID 504582; growth rescue, % at 12.5 µM; S. cerevisiae expressing PfHsp40, growth rescue, ATP luminescence; 340,000 tested, 0.68% active; in the data active = growth rescue above about 28%, passing the limit was not always enough;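 also: yeast W303a lacking pdr1 and pdr3 grown in galactose medium; growth measured after three days at 30 °C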
CCHFV vOTU inh: blocks the CCHF virus ovarian tumor domain protease; CCHFV vOTU protease, Pep-AMC fluorescence; inhibition, % at 11.5 µM; 370,000 tested, 0.55% active; AID 651958; in the data active = inhibition above about 30%; also: 0% = vehicle wells with enzyme and 100% = no enzyme wells
Sa RN4220 lethal: kills Staphylococcus aureus RN4220; S. aureus RN4220 growth, OD600, 16 h; inhibition, % (concentration not given with the values); 330,000 tested, 0.33% active; in the data active = inhibition above about 85%;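 also: plate controls were untreated cells for no effect and reference antibiotic for full effect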
An asterisk follows results filed as active; x = no result given. Most compounds without a hit are left out; they make up all but 1.6% or so of the library.

SMILES	Sa ugtP lethal	BJeLR viability	PfHsp40 rescue	CCHFV vOTU inh	Sa RN4220 lethal
O=C(NC(=S)Nc1ccc(S(=O)(=O)N2CCCCC2)cc1)c1ccc(Cl)cc1	91*	4	0	2	-10
Cc1cccc(N2C(=O)CSC2=NNC(=O)c2cccnc2)c1C	10	x	x	x	4
CCOC(=O)Cn1cc(/C=C/[N+](=O)[O-])c2ccccc21	6	-11	0	7	11
c1ccc(CSc2ncnc3c2cnn3Cc2ccccc2)cc1	97*	-11	-1	6	-4
Cc1cc(C(=O)COC(=O)Cc2n[nH]c(=O)c3ccccc23)c(C)n1-c1cccc(C(F)(F)F)c1	11	-1	96*	28	-2
O=C(NNC(=O)c1cc2ccccc2cc1O)NC1CCCCC1	1	3	60*	6	-1
O=C(CSc1ccc(-c2ccccn2)nn1)NC1CCCC1	-3	7	221*	-4	4
O=C(c1cnc2ccc3ccccc3c2c1)c1cc(F)ccc1O	1	-2	84*	-9	18
O=C(/C=C(\O)c1ccc(Cl)cc1)C(=O)NNC(=O)C(O)(c1ccccc1)c1ccccc1	92*	x	20	x	-6
Nc1nc(CCl)nc(N(c2ccccc2)c2ccccc2)n1	6	65*	x	-13	3
Cn1cc(C=NNc2ccccc2)c2ccccc21	-2	x	x	x	1
O=c1[nH]n2c(=O)c3c([nH]c2c1N=Nc1cccc(Cl)c1)CCC3	-2	-2	1	23	10
CCOC(=O)c1nnn(CC(=O)Nc2cccc(OC)c2)c1C(=O)OCC	5	-4	0	-1	2
CCCCCCOC(=O)C[N+](C)(C)CCOC1CC2CCC1(C)C2(C)C (stereo not drawn)	34	-6	1	4	6
CC(C)Cc1nc(N2CCCCC2)c(C#N)c2c1CCC2	86*	4	-1	6	2
O=C(CC(=O)c1cc(Cl)ccc1O)c1ccccc1	100*	-3	6	7	100*
CC=C(C)C(=O)Nc1cccc(C2=NOC3(C2)CC(C(N)=O)N(C(=O)C=CCC)C3)c1 (stereo not drawn)	4	x	x	x	8
CC[C@@]1(O)C(=O)OCc2c1cc1n(c2=O)Cc2cc3c(CN(C)C)c(O)ccc3nc2-1	-1	85*	1	-20	5
Cc1nn(CC(=O)NC2C(=O)N3C(C(=O)O)=C(CSc4nnnn4C)CSC23)cc1Br (stereo not drawn)	99*	1	0	14	100*
COc1ccc(C=N/N=C2/NC(=O)C(CC(=O)O)S2)cc1OS(=O)(=O)c1ccccc1 (stereo not drawn)	0	x	x	x	5
Cc1cc(C=NNC(=O)CC(=O)NC2CCCCC2)c(C)n1-c1cccc(Cl)c1Cl	-10	x	x	x	1
O=C(NC(CO)(CO)CO)C1CCCN1S(=O)(=O)c1cccc2cccnc12 (stereo not drawn)	-11	x	x	x	-4
COc1ccc(CN2CCN(C(c3ccc(F)cc3)c3ccc(F)cc3)CC2)c(OC)c1OC	0	12	39*	0	-7
CN(C)/C=C(\C#N)C(=O)NN=Cc1ccc(Cl)cc1	4	x	x	x	1
COc1ccc(Cl)cc1-c1cc(C(=O)NCc2cc(C(F)(F)F)cc(C(F)(F)F)c2)[nH]n1	x	x	x	5	x
SMILES	Sa ugtP lethal	BJeLR viability	PfHsp40 rescue	CCHFV vOTU inh	Sa RN4220 lethal
COC(=O)c1ccc(S(=O)(=O)c2ccc([N+](=O)[O-])cc2)cc1	x	-1	0	16	x
N#CCC(Cc1ccccc1)N1CCC(O)CCC1=O (stereo not drawn)	0	x	x	x	2
CCOC(=O)c1ccc(N/C=C/C(=O)C(C)(C)C)cc1	x	3	0	7	x
O=S(=O)(c1ccc2c(c1)C(=NO)c1cc(S(=O)(=O)N3CCCCC3)ccc1-2)N1CCCCC1	-9	95*	-1	-3	3
O=C(NNC(=O)c1cc2ccccc2cc1O)Nc1ccc(Br)cc1	3	-6	36*	-18	-1
O=C(Cn1cnc2ccccc2c1=O)c1cccs1	-7	1	41*	-1	5
CC(C)(C)c1ccc(-c2nn(CCC#N)cc2C=NO)cc1	-16	x	x	x	0
O=C(c1cccs1)c1coc2ccc(O)cc12	0	-3	48*	-17	9
CCOC(=S)SCC(=O)Nc1nc(-c2ccccc2)cs1	38	2	-2	4	-5
